Active and inactive are the calls of the source. The calls were made as follows: active = hit-call score of the fitted dose curve at least 0.9, where 1 is the maximum; inactive = score below 0.9.
Legend:
[1] = Tanguay_ZF_120hpf_BRN: Oregon State University Tanguay Lab 120 Hour Post-fertilization zebrafish Assay for Brain Region Malformation (AID 2284402)
Summary of the method: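 Binary brightfield scoring of brain malformation at 120 hpf in 5D wild-type larvae, chorion removed with pronase at 4 hpf. Static exposure began at 6 hpf, 28C, sealed plates, DMSO 0.64% (vol/vol) as vehicle baseline.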

[2] = Tanguay_ZF_120hpf_TCHR: Oregon State University Tanguay Lab 120 Hour Post-fertilization zebrafish Assay for Touch Responsive (AID 2284403)
Summary of the method: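 Binary touch-response calls are made at 120 hpf in 5D wild-type zebrafish larvae. These larvae were dechorionated with pronase and exposed singly from 6 hpf in sealed, dark plates at 28 °C with 0.64% DMSO final; dead embryos are excluded.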

[3] = Tanguay_ZF_120hpf_ANY: Oregon State University Tanguay Lab 120 Hour Post-fertilization zebrafish Assay for Any Mortality and Malformation (AID 2284404)
Summary of the method: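 Dechorionated Tropical 5D wild-type embryos, one per well from 6 hpf, static exposure in sealed, dark plates at 28C until 120 hpf, 0.64% DMSO final. Brightfield scoring of mortality and malformations as binary presence/absence, pooling 13 morphology endpoints.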

[4] = CCTE_Padilla_ZF_Score.Craniofacial: CCTE's 144 Hour Post-fertilization zebrafish Assay Score for Craniofacial Malformation, Padilla Lab (AID 2284405)
Summary of the method: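 Craniofacial defects were scored at 6 dpf by two blinded observers using stereomicroscopy. Exposure of wild-type embryos began at 6–8 hpf in sealed wells of 10% Hanks' solution at 26C, with chemical removed by rinsing at 5 dpf.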

[5] = CCTE_Padilla_ZF_Score.Edema: CCTE's 144 Hour Post-fertilization zebrafish Assay Score for Edema Malformation, Padilla Lab (AID 2284406)
Summary of the method: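 Edema scored at 6 dpf by two blinded observers under a stereo microscope, in single outbred wild-type larvae exposed from 6-8 hpf in sealed wells (Hanks', 26C, 14:10 h light) and chemical-free after a 5 dpf rinse.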

[6] = CCTE_Padilla_ZF_Score.Spine: CCTE's 144 Hour Post-fertilization zebrafish Assay Score for Spine Malformation, Padilla Lab (AID 2284407)
Summary of the method: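 Spine malformation scored at 6 dpf by two independent blinded observers under stereomicroscope, after static sealed exposure from 6–8 hpf at 26C in Hanks' solution with rinse on 5 dpf. Positive-direction fit against DMSO control.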

[7] = CCTE_Padilla_ZF_Score.Swim_bladder: CCTE's 144 Hour Post-fertilization zebrafish Assay Score for Swim Bladder Malformation, Padilla Lab (AID 2284408)
Summary of the method: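 Swim bladder inflation scored at 6 dpf by two blinded observers under a stereo microscope. Exposure ran from 6–8 hpf in sealed wells of 10% Hanks' at 26C, with rinsing at 5 dpf; DMSO served as baseline.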

[8] = CCTE_Padilla_ZF_Score.Position: CCTE's 144 Hour Post-fertilization zebrafish Assay Score for Position, Padilla Lab (AID 2284409)
Summary of the method: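 Wild-type zebrafish embryos (with chorions) exposed singly from 6–8 hpf in sealed wells of Hanks' solution at 26C, rinsed at 5 dpf. At 6 dpf, blinded assessors scored abnormal water-column position by brightfield stereomicroscopy, relative to DMSO.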

[9] = CCTE_Padilla_ZF_Score.Living: CCTE's 144 Hour Post-fertilization zebrafish Assay Score for Viability, Padilla Lab (AID 2284410);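 also: larval death at 6 dpf judged by absent heartbeat or coagulation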
Summary of the method: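 Mortality at 6 dpf, judged as absent heartbeat or coagulation by two blinded observers, after sealed static exposure beginning at 6–8 hpf at 26C. Larvae were rinsed free of chemical at 5 dpf, and activity was fitted relative to DMSO.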

[10] = CCTE_Padilla_ZF_Score.Tail: CCTE's 144 Hour Post-fertilization zebrafish Assay Score for Tail Malformation, Padilla Lab (AID 2284414)
Summary of the method: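 Tail malformations were scored at 6 dpf by two blinded assessors under a stereo microscope. Chorionated embryos had been exposed from 6-8 hpf in sealed wells of 10% Hanks' at 26 C, then rinsed free of chemical at 5 dpf.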

[11] = CCTE_Padilla_ZF_Score.Blood_pooling: CCTE's 144 Hour Post-fertilization zebrafish Assay Score for Blood Pooling, Padilla Lab (AID 2284415)
Summary of the method: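 Blood pooling was scored at 6 dpf under a stereo microscope by two blinded assessors, fitted upward against DMSO. Single embryos were dosed at 6–8 hpf in 10% Hanks', kept sealed at 26C (14:10 h cycle) and rinsed at 5 dpf.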

[12] = CCTE_Padilla_ZF_Score.Any: CCTE's 144 Hour Post-fertilization zebrafish Assay Score for Any Mortality or Malformation, Padilla Lab (AID 2284416)
Summary of the method: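 Wild-type zebrafish embryos with chorions, one per well in 10% Hanks' from 6–8 hpf, dosed in sealed plates at 26 C, 14:10 h light:dark; rinsed at 5 dpf; blinded scoring at 6 dpf for death or malformation, versus DMSO.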

[13] = CCTE_Padilla_ZF_Score.General: CCTE's 144 Hour Post-fertilization zebrafish Assay Score for General Malformation, Padilla Lab (AID 2284411)
Summary of the method: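 Malformation, death and hatching were scored at 6 dpf by two blinded observers under a stereo microscope. Embryos were dosed singly from 6-8 hpf in sealed plates of 10% Hanks' at 26C and rinsed on 5 dpf; DMSO baseline.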

TTR (gene 7276) = experiment: CCTE_GLTED_hTTR_0.125uM: CCTE's human Transthyretin (hTTR) Inhibition Assay, with 0.125uM TTR, Great Lakes Toxicology and Ecology Division (GLTED) Lab (AID 2284431);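 also: hits lower the fluorescence signal relative to DMSO baseline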
Summary of the method: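 Probe-displacement format: chemicals competing for the T4 site release ANSA from 0.125uM TTR during a 2 h incubation, measured by fluorescence at 380 excitation and 475 emission.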

Measured: AC50

O=C(O)CCC(F)(F)C(F)(F)C(F)(F)C(F)(F)C(F)(F)C(F)(F)C(F)(F)F
not listed: [13] | TTR (gene 7276)
inactive: all other assays above

O=C(O)C(F)(F)C(F)(F)C(F)(F)OC(F)(F)F
not listed: [13] | TTR (gene 7276)
inactive: all other assays above

C=CC(=O)OCC(F)(F)C(F)(F)C(F)(F)C(F)(F)C(F)(F)C(F)(F)C(F)(F)C(F)F
active: [7] 102 µM
not listed: TTR (gene 7276)
inactive: all other assays above

O=C(F)C1(F)C(F)(F)C(F)(F)C(F)(F)C(F)(F)C1(F)F
not listed: [13] | TTR (gene 7276)
inactive: all other assays above

C=C(C)C(=O)OCC(F)(F)C(F)(F)C(F)(F)C(F)F
active: [12] 30 µM
not listed: [1] | [2] | [3] | [13] | TTR (gene 7276)
inactive: all other assays above

c1ccc(C[P+](c2ccccc2)(c2ccccc2)c2ccccc2)cc1
inactive: [13]

CCC(Cc1c(I)cc(I)c(N)c1I)C(=O)O (configuration not stated)
active: TTR (gene 7276) 2.1 µM

FC(F)(F)C(F)(F)C(F)(F)CC1CO1 (configuration not stated)
not listed: [13] | TTR (gene 7276)
inactive: all other assays above

O=C(c1ccccc1)c1ccc(O)cc1O
active: TTR (gene 7276) 0.0464 µM

CCN=c1cc2oc3cc(NCC)c(C)cc3c(-c3ccccc3C(=O)OCC)c-2cc1C
active: TTR (gene 7276) 32.2 µM

CN1CN(C)CN(C)C1
inactive: [13]

O=C(Cl)C(F)(F)C(F)(F)C(F)(F)C(F)(F)C(F)(F)C(F)(F)C(F)(F)F
active: [5] 86.8 µM | [12] 86.8 µM
inactive: [4] | [6] | [7] | [8] | [9] | [10] | [11]

NC(O)(C(F)(F)F)C(F)(F)F
not listed: [13] | TTR (gene 7276)
inactive: all other assays above

NS(=O)(=O)C(F)(F)C(F)(F)C(F)(F)C(F)(F)C(F)(F)C(F)(F)F
active: [3] 10.6 µM | [4] 2.66 µM | [5] 2.27 µM | [7] 2.66 µM | [8] 2.51 µM | [9] 4.62 µM | [12] 1.81 µM
inactive: [1] | [2] | [6] | [10] | [11]

O=C(O)C(F)(F)OC(F)(F)C(F)(F)OC(F)(F)C(F)(F)OC(F)(F)F
not listed: [1] | [2] | [3] | [13] | TTR (gene 7276)
inactive: all other assays above

NCC(F)(F)C(F)(F)C(F)(F)C(F)(F)C(F)(F)C(F)(F)C(F)(F)C(F)(F)F
inactive: [4] | [5] | [6] | [7] | [8] | [10] | [11]
active: [9] 32.4 µM | [12] 32.9 µM

O=C(O)C(F)(F)C(F)(F)C(F)(F)C(F)(F)C(F)(F)C(F)(F)C(F)F
not listed: [1] | [2] | [3] | [13] | TTR (gene 7276)
inactive: all other assays above

O=C(Cl)C(F)(F)C(F)(F)C(F)(F)C(F)(F)C(F)(F)C(F)(F)F
inactive: [4] | [6] | [7] | [8] | [9] | [10] | [11]
active: [5] 76.8 µM | [12] 76.8 µM

O=S(=O)(O)CCC(F)(F)C(F)(F)C(F)(F)C(F)(F)C(F)(F)C(F)(F)C(F)(F)C(F)(F)F
active: [3] 74.4 µM
not listed: [13] | TTR (gene 7276)
inactive: all other assays above

CCN(CCO)S(=O)(=O)C(F)(F)C(F)(F)C(F)(F)C(F)(F)C(F)(F)C(F)(F)C(F)(F)C(F)(F)F
not listed: [13] | TTR (gene 7276)
inactive: all other assays above

NCC(F)(F)C(F)(F)C(F)(F)C(F)(F)C(F)(F)C(F)(F)F
active: [5] 75.3 µM | [13] 75.3 µM | [12] 75.3 µM
not listed: [1] | [2] | [3] | TTR (gene 7276)
inactive: all other assays above

OCC(O)CC(F)(F)C(F)(F)C(F)(F)C(F)(F)F (configuration not stated)
not listed: [13] | TTR (gene 7276)
inactive: all other assays above

CN(C(=O)C(F)(F)C(F)(F)C(F)(F)F)[Si](C)(C)C
not listed: [13] | TTR (gene 7276)
inactive: all other assays above

COC(F)(C(F)F)C(F)(F)F (configuration not stated)
not listed: [13] | TTR (gene 7276)
inactive: all other assays above

CCN=C1C=CC(=C(c2ccc(N(CC)CC)cc2)c2ccc(N(CC)CC)cc2)c2ccccc21
active: TTR (gene 7276) 1.85 µM

CCCCCCCC/C=C\CCCCCCCC(=O)N(C)CC(=O)O
active: TTR (gene 7276) 3.75 µM

O=S(=O)(OCC(F)(F)F)C(F)(F)C(F)(F)C(F)(F)C(F)(F)F
active: [5] 34.1 µM | [7] 88.8 µM | [11] 33.3 µM | [12] 33.3 µM
not listed: [13] | TTR (gene 7276)
inactive: all other assays above

O=S(=O)(O)CCC(F)(F)C(F)(F)C(F)(F)C(F)(F)F
not listed: [13] | TTR (gene 7276)
inactive: all other assays above

NC(=O)C(F)(F)C(F)(F)C(F)(F)C(F)(F)C(F)(F)C(F)(F)C(F)(F)F
active: [3] 43.4 µM
not listed: [13] | TTR (gene 7276)
inactive: all other assays above

Reference: PubChem BioAssay (EPA / NIEHS)
